bovine MsrA act: activators of bovine methionine sulfoxide reductase A; purified bovine MsrA, absorbance read-out; activation, % at 10.6 µM; 0.3% of 360,000 active; AID 602163; in the data active = activation above about 7.5%;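 note: 0% = vehicle and 100% = reference activator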
GC-B act: GC-B (human) receptor activation; P20594; HEK293-GC-B cells, CNP EC30, cGMP TR-FRET; 0% at EC30 CNP, 100% saturating CNP; activation, % at 10 µM; 0.11% of 370,000 active;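 active = activation at 10 µM reaching about 35% in either raw or pattern-adjusted values, limit read from the data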
NPR1 activator: GC-A (human) enzyme activation; P16066; HEK293 GC-A cells, cGMP TR-FRET, EC30 ANP; 0% at EC30 ANP, 100% saturating ANP; activation, % at 10 µM; 0.14% of 370,000 active; AID 1671463; in the data active = activation above about 40%
HTR2A ag: mouse HTR2A agonism via beta-arrestin recruitment. P35363. CHO-K1 mHTR2A beta-arrestin complementation, luminescence; percent of 30 µM serotonin response. activation, % at 7.6 µM. 0.66% of 360,000 active;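 active = activation above a run cutoff, the mean activation of all tested compounds plus 3 SD, cut at about 14% in these data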;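 note: 0% = plate median of compound wells and 100% = 30 µM serotonin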
MsrA inhibitor: inhibitors of bovine MsrA; purified bovine MsrA, absorbance read-out; inhibition, % at 15.5 µM; 0.75% of 360,000 active; in the data active = inhibition above about 4.5%;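 note: 0% = vehicle wells with enzyme and 100% = reference inhibitor wells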
MOR ag counter: counter-screen for mouse HTR2A agonists: human mu opioid receptor agonists. shares compounds with HTR2A ag. U2OS OPRM1 beta-arrestin PathHunter, luminescence; DMSO 0%, DAMGO 9.3 µM 100%. activation, % at 9.3 µM. 5.3% of 2,300 active;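 active = mean activation above the mean of DMSO-only wells plus 3 SD, cut at about 0.5% in these data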
m5-HT2A ag conf: mouse HTR2A agonism confirmed; shares compounds with HTR2A ag; CHO-K1 PathHunter beta-arrestin recruitment, luminescence; DMSO 0%, 30 µM serotonin 100%; activation, % at 7.6 µM; 19% of 2,300 active;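 active = mean activation across triplicates above the hit threshold derived in the original primary screen, cut at about 15% in these data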
An asterisk follows results filed as active; / = not tested or not shown. Only some compounds are listed: those with a hit (about 1.8% of all), similar ones and a draw of the others.

SMILES	bovine MsrA act	GC-B act	NPR1 activator	HTR2A ag	MsrA inhibitor	MOR ag counter	m5-HT2A ag conf
O=C(N/N=C/C=C/c1ccc([N+](=O)[O-])cc1)c1cccs1	-1	-12	-2	1	2	/	/
COc1ccccc1N(C)S(=O)(=O)c1ccc(C(=O)Nc2nc(C)c(C(C)=O)s2)cc1	-6	-3	-1	18*	2	0	-2
O=C(CCc1n[nH]c(=O)[nH]c1=O)N1CCCCC1	-3	10	0	16*	0	0	-1
C/C(=N\OC(=O)NC(C)C)c1sc(-c2ccc(Cl)cc2)nc1C	-4	-2	8	-2	1	/	/
CCn1c(C)nc2cc(C(=O)N/N=C/c3ccc(OC)cc3)ccc21	-16	0	2	4	4	/	/
COc1cccc(NC(=O)CN(C)C(=O)CN2C(=O)NC3(CCCC3)C2=O)c1	-1	4	3	-8	0	/	/
Cc1nn(Cc2ccccc2)c(C)c1/C=N/NC(=O)CNc1cccc(C(F)(F)F)c1	-7	2	-2	1	0	/	/
CCOC(=O)C1CCN(C(=O)C(C)(C)NC(=O)Nc2ccc(Cl)cc2Cl)CC1	/	-3	-3	/	/	/	/
COc1ccc(CN2CCN(C(=O)c3ccco3)CC2)cc1OCc1ccccc1	-7	4	-4	19*	0	-1	74*
Cc1ccsc1CN1CCN(c2ccccn2)CC1	-5	0	-4	35*	-1	-1	98*
Cc1ccc(C(C)C)c(OCC(=O)OCC(=O)NC2CCS(=O)(=O)C2)c1 (stereo not given)	-4	5	2	5	1	/	/
CC(=O)N1CCN(C(=O)CSc2nc3cccnc3n2C)CC1	/	-3	0	/	/	/	/
COc1ccc(/C=C/C(=O)Nc2nonc2NC(C)=O)cc1	-7	-7	-2	25*	4.6*	-1	-3
O=C(CNC(=O)c1ccc(Br)o1)NNC(=O)c1cccc(Cl)c1	-8	-16	-2	3	0	/	/
CCCCc1cc(=O)oc2cc(OC(C)C(=O)NCc3ccccn3)c(Cl)cc12 (stereo not given)	1	1	1	17*	0	0	-3
Cc1nc2ncnn2c(C)c1CCC(=O)NCCCN1CCN(c2cccc(Cl)c2)CC1	0	2	0	24*	0	0.9*	80*
CCN(c1ccccc1)S(=O)(=O)c1c[nH]c2ccc([N+](=O)[O-])cc12	3	-5	-7	-12	1	/	/
COc1ccc(-c2cc(=O)c3ccccc3o2)cc1	-4	7	-2	-5	2	/	/
Cc1nc(C)c(C(=O)N/N=C/c2c[nH]c3ccccc23)s1	-2	/	/	-3	/	/	/
Cc1ccc(NC(=O)N2CC(C)OC(C)C2)cc1[N+](=O)[O-] (stereo not given)	/	-3	-2	/	0	/	/
CC(O)CCC(=O)NCCNC(=O)CCC(C)O (stereo not given)	-1	3	2	20*	0	-1	-1
COCCN=c1scc(-c2ccco2)n1/N=C/c1ccc(O)c(O)c1O	-1	3	-1	28*	2	0	72*
COc1ccc(CN2CCN(C(=O)c3ccco3)CC2)cc1OC	-1	4	-1	32*	-1	0	82*
N#CCC[C@@H]1CC[C@]2(CCCN(S(=O)(=O)C3CCCCC3)C2)O1	/	-4	1	/	/	/	/
CC1CCCN(C(=O)CSCC(=O)Nc2nc(-c3cccs3)cs2)C1 (stereo not given)	-2	2	8	15*	1	-1	3
CCCC[C@@H]1C(=O)N2N=Cc3cc(C)c(C)cc3[C@H]2N2N=Cc3cc(C)c(C)cc3[C@@H]12	/	8	-4	/	/	/	/

High-throughput results from PubChem BioAssay.
